# Measured values published in PubChem BioAssay (NCI).
# Compounds without any hit were thinned out: in the full panel of roughly 83,000, 20% have a hit.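 96-well plates, one dose, 48 hours. Percent growth reported; active if below 10.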 Calls of active or inactive are those of the source.
# System: HL-60(TB) leukemia
# Test: NCI-60 one-dose screen, 48 h (100 = growth as untreated, 0 = no growth, -100 = all killed)
# Conditions: 10 µM unless noted
row,SMILES,growth
1,O=C1CCC/C=C\C[C@H]2C=C(Cl)C(=O)/C2=C/C[C@H](CCCCC(F)(F)F)OC(=O)CCC/C=C\C[C@H]2C=C(Cl)C(=O)/C2=C/C[C@H](CCCCC(F)(F)F)O1,-16.5% [7.5 µM] (active)
2,COc1ccc(C(=O)c2sc3nc4c(c(-c5cccnc5)c3c2N)CCCC4)cc1OC,86.6% (inactive)
3,CC(=O)c1c(C)nc2ccccc2c1/C=C/c1ccc(F)cc1,95.6% (inactive)
4,Cc1ccc(Nc2nccc(N(C)c3ccc4c(C)n(C)nc4c3)n2)cc1S(N)(=O)=O,5.08% (active)
5,CCOC(=O)Nc1nc2ccc(SCC(C)C)cc2s1,11.6% (inactive)
6,COC(=O)[C@]12CC[C@@H](C)[C@H](C)[C@@H]1C1=CC[C@@H]3[C@@]4(C)C[C@@H](OC(C)=O)[C@H](OC(C)=O)[C@@](C)(COC(C)=O)[C@@H]4[C@H](O)C[C@@]3(C)[C@]1(C)CC2,-10.2% (active)
7,Cc1ccc(C(=O)N/N=C/c2cccc([N+](=O)[O-])c2)cn1,74% (inactive)
8,COc1ccc(C(=O)N/N=C/c2ccc(O)cc2O)cc1Nc1ccnc(C(F)(F)F)c1,14.4% (inactive)
9,S=c1[nH]c2cc(Cl)ccc2o1,86.5% (inactive)
10,COc1ccc2c(c1)c(CC(=O)[Se]C)c(C)n2C(=O)c1ccc(Cl)cc1,-38.9% (active)
11,COc1c(B(O)O)cccc1-c1nc2ccc3[nH]ncc3c2c2c1CCCC2,-28.1% (active)
12,COc1cc(/C=C2\C(=O)Nc3cc(C)c(O)cc32)cc(OC)c1OC,46.7% (inactive)
13,CCN1C(=O)N(CC)C2Nn3c(s/c(=C4\C(=O)N(CC(C)C)c5ccccc54)c3=O)=NC21 (stereo not given),18.9% (inactive)
14,C=C(CBr)[C@@H]1CC[C@]2(C(=O)O)CC[C@]3(C)[C@H](CC[C@@H]4[C@@]5(C)CCC(=O)C(C)(C)[C@@H]5CC[C@]43C)[C@@H]12,71.7% (inactive)
15,CCCCCCN(C)Cc1ccc(OCCOc2ccc(CN(C)CCCCCC)cc2)cc1,-43.4% (active)
16,CCN=C1C=CC(=C(c2ccc(N(C)C)cc2)c2ccc(N(C)C)cc2)c2ccccc21,-9.26% (active)
17,CCOC(=O)CSSCC(=O)OCC,108% (inactive)
18,CC1(C)CC[C@]2(C(=O)NCC#CCN3CCOCC3)CC[C@]3(C)C(=CC[C@@H]4[C@@]5(C)Cc6c([nH]c7ccccc67)C(C)(C)[C@@H]5CC[C@]43C)[C@@H]2C1,62.7% (inactive)
19,COc1ccc(C2=C/C(=C\c3ccc(Cl)cc3)C(=O)NN2C(=S)NN)cc1,93.3% (inactive)
20,S=c1[nH]c(=S)c2c(-c3ccccc3)c(-c3ccccc3)oc2[nH]1,94.9% (inactive)

row,SMILES,growth
1,c1ccc(-c2nc(N3CCNCC3)c3oc(-c4ccccc4)nc3n2)cc1,-46.5% (active)
2,COc1ccc(Cn2cc(C(=O)N=Nc3c(O)[nH]c4c(C)cccc34)nn2)cc1,78.9% (inactive)
3,O=c1cc(-c2ccccc2)[nH]c2c1CCCC2,19.1% (inactive)
4,COc1cc(OC)c2c(=O)c(O)c(-c3ccccc3)oc2c1,53.4% (inactive)
5,N=c1c2c(=O)n3c(nc2nc2sc4ccc(Cl)cc4n12)-c1ccccc1Sc1ccccc1-3,4.46% (active)
6,CCc1ccc(CNCC(O)c2ccccc2)cc1 (stereo not given),95.7% (inactive)
7,COc1ccc(C(=O)c2cc3c(N)c(C(=O)Nc4cccc(OC)c4)sc3nc2C)cc1,-44.5% (active)
8,Cc1ccc([P+](Cc2ccc([N+](=O)[O-])cc2)(c2ccc(C)cc2)c2ccc(C)cc2)cc1,-43.8% (active)
9,O=C1c2cccc3cccc(c23)C(=O)N1CCCCCCCCCCN1C(=O)c2cccc3cccc(c23)C1=O,99.6% (inactive)
10,Cc1ccc(-c2nc3nc(-c4ccccc4)nc(N4CCCNCC4)c3o2)cc1,-69.8% (active)
11,COc1ccc(C(O)(c2ccccc2)C(C(=O)O)c2ccccc2)cc1 (stereo not given),110% (inactive)
12,OC1CCCc2ccccc21 (stereo not given),98.4% (inactive)
13,Ic1cccs1,104% (inactive)
14,O=S(=O)(NCCNc1nccc(-c2c(-c3cccc(O)c3)nc3occn23)n1)c1ccc(Br)cc1,18% (inactive)
15,C[C@H]1[C@@H]2[C@H]3CC[C@@H]4[C@@]5(C)Cc6c([nH]c7ccccc67)C(C)(C)[C@@H]5CC[C@@]4(C)[C@]3(C)CC[C@]23CO[C@]1(C)[C@@H](C(=O)/C=C/c1ccccn1)C3,72.4% (inactive)
16,COc1ccc2c(c1)CCc1[nH]nc(-c3cc(OC)c(OC)c(OC)c3)c1-2,-20.4% (active)
17,COc1cc(-c2cc(/C=C/C(=O)c3ccc(N)cc3)[nH]n2)cc(OC)c1OC,13.2% (inactive)
18,O=C(c1ccc(C(F)(F)F)c(Cl)c1)N(Cc1ccc(Cl)cc1)c1ccc(-c2cc(C(F)(F)F)[nH]n2)c(O)c1,-14.9% (active)
19,COc1cccc(/C=C/C(=O)/C=C(/C=C/c2cccc(OC)c2OC)OB(F)F)c1OC,26.1% (inactive)
20,COc1ccc(/C=C/c2cc(N3CCOCC3)c3cc(F)c(F)cc3n2)cc1OC,-8.49% (active)
